# Inconclusive results are not listed. The source made the active and inactive calls. Calls follow the shape of the full dose curve.
# Experiment: qHTS for Inhibitors of the Functional Ribonucleoprotein Complex (vRNP) of Lassa (LASV) Arenavirus: Viability assay - alamar blue signal for LASV Confirmatory Screen
# Conditions: LASV vRNP counter-screen cells; series mostly up to 53.9 µM; activity change, negative = decreased viability: at the top concentration
SMILES,Potency,"activity change, negative = decreased viability"
Cc1cccc(-c2[nH]c(C(C)(C)C)nc2-c2ccc3c(c2)OCO3)n1,4.85 µM (active),–
CC[C@@H](C(=O)O)[C@@H]1O[C@@H]([C@@H](C)[C@H](O)[C@H](C)C(=O)[C@H](CC)[C@H]2O[C@]3(C=C[C@@H](O)[C@]4(CC[C@@](C)([C@H]5CC[C@](O)(CC)[C@H](C)O5)O4)O3)[C@H](C)C[C@@H]2C)[C@@H](C)C[C@@H]1C,1.57 µM (active),–
CC1=C(C)C(=O)C(CCCCC#CCCCC#CCO)=C(C)C1=O,24.3 µM (active),–
Cc1ncc([N+](=O)[O-])n1CC(C)O (stereo not drawn),–,-11.4% (inactive)
Cc1cnc(NC(=O)C2=C(O)c3ccccc3S(=O)(=O)N2C)s1,–,-18% (inactive)
CC12C(=O)OC(=O)C1(C)C1CCC2O1 (stereo not drawn),3.85 µM (active),–
COc1cc2c(cc1OC)CC(=O)N(CCCN(C)C[C@H]1Cc3cc(OC)c(OC)cc31)CC2,–,3.57% (inactive)
CC(=O)OCC(=O)[C@@]12N=C(C)O[C@H]1C[C@H]1[C@@H]3CCC4=CC(=O)C=C[C@]4(C)[C@@H]3[C@@H](O)C[C@@]12C,–,-42.9% (inactive)
O=C1c2ccccc2-n2c1nc1ccccc1c2=O,3.85 µM (active),–
O=C1Cc2cc(CCN3CCN(c4nsc5ccccc45)CC3)c(Cl)cc2N1,inactive,–
CCn1c(-c2nonc2N)nc2cnc(Oc3cccc(NC(=O)c4ccc(OCCN5CCOCC5)cc4)c3)cc21,8.63 µM (active),–
CC(C)=CCC/C(C)=C/CC/C(C)=C/CC[C@]1(C)CCc2c(C)c(O)c(C)c(C)c2O1,–,6.56% [at 6 µM] (inactive)
Cc1ccc2c(c1)C1CN(C)CCC1N2 (stereo not drawn),–,-11.9% [at 19.4 µM] (inactive)
C=C(C)C1Cc2c(ccc3c2OC2COc4cc(OC)c(OC)cc4C2C3=O)O1 (stereo not drawn),0.0968 µM (active),–
Cn1cc(-c2ccncc2)c(-c2ccc(OCc3ccc4ccccc4n3)cc2)n1,21.7 µM (active),–
CO/C=C(/C(=O)OC)c1ccccc1Oc1cc(Oc2ccccc2C#N)ncn1,31.4 µM (active),–
O=C(Nc1ccccc1)Nc1ccc(-c2ccc(C(=O)[C@H]3CCC[C@H]3C(=O)O)cc2)cc1,–,-29.7% (inactive)
COC(=O)c1nc(Cl)c(Cl)nc1N,1.93 µM (active),–
CCCCC[C@H](O)/C=C/C=C/C/C=C\CCCC(=O)O,–,20.4% [at 0.666 µM] (inactive)
Cc1cc2c(C(C)C)c(O)c(O)c(C=O)c2c(O)c1-c1c(C)cc2c(C(C)C)c(O)c(O)c(C=O)c2c1O,21.7 µM (active),–
CC(O)(P(=O)(O)O)P(=O)(O)O,–,10.9% (inactive)
C=C(C)[C@H]1Cc2c(ccc3c2O[C@@H]2COc4cc(OC)c(OC)cc4[C@@H]2C3=O)O1,0.193 µM (active),–
S=C(NCc1ccc2c(c1)OCO2)N1CCN(c2ncnc3c2oc2ccccc23)CC1,8.85 µM (active),–
